Screening results as filed in PubChem.
ARNT-TACC3 inh: ARNT/TACC3 interaction disruption; Q9Y6A5; AlphaScreen His-ARNT PAS-B/GST-TACC3 binding, luminescence; TACC3 fragment carries E629A point mutation; inhibition, % at 9.99 µM; hit rate 0.66% among 390,000; AID 623870;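 active = mean inhibition of replicates at least 50% and at least half of replicates each reaching 50%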;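 also: 0% = complete ARNT plus TACC3 wells and 100% = ARNT alone without TACC3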
Cardio protect: myocardial damage modulation in H9c2 cells. H9c2 cardiomyocytes, H2O2 injury protection, ATPLite, 2 h. protection from H2O2 cell death, % at 20 µM. hit rate 0.63% among 360,000;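 active = compounds giving at least 50% protection of heart cells from peroxide-induced death in the single-dose screen, raw or plate-pattern-corrected value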;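 also: 0% = DMSO wells with peroxide and 100% = DMSO wells without peroxide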
aDG glyco up: increases alpha dystroglycan glycosylation | Pro5-aDG cells, alpha-DG glycosylation AlphaScreen (IIH6); 0% Pro5, 100% B10-LARGE cell signal | hit rate 0.22% among 360,000 | activation, % at 10 µM | AID 624168;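 active = activation of at least 8% versus controls, or a plate z-score of at least 8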;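 also: Pro5 are CHO cells carrying HIG-tagged alpha-DG that lacks glycosylation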
Glyco luc inh: blocks N-linked glycosylation in D54 reporter cells; D54 ERlucT glycosylation luciferase reporter, 24 h; percent of 100 nM tunicamycin response; reporter increase, % at 12.5 µM; hit rate 0.23% among 360,000;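 active = mean luciferase reporter signal, scaled so untreated is 0 and the glycosylation-blocking control 100, at or above a set limit in every replicate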;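 also: luciferase carries N-glycosylation sites so blocking glycosylation raises the light; 0% = median of neutral control wells and 100% = median of 100 nM tunicamycin wells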
Vif inh: inhibitors of HIV Vif; HEK293T cells, Vif self-association by quenched fluorescence, imaging, 24 h; inhibition, % at 7.49 µM; hit rate 0.35% among 340,000; AID 602346; in the data active = inhibition above about 50%, passing the limit was not always enough
* = called active by the depositor. In the library only some 1.7% were active in any assay of this set; here they are far more common.

`O=c1oc2ccccc2c(O)c1Sc1c(O)c2ccccc2oc1=O` gave ARNT-TACC3 inh 75.9*, Cardio protect 0.5, aDG glyco up 0.1, Glyco luc inh 1.2 and Vif inh -10.7.
C[C@@H]1CN([C@H](C)CO)C(=O)Cc2cc(NC(=O)CCN3CCOCC3)ccc2O[C@H]1CN(C)C(=O)Nc1ccc2c(c1)OCO2 was read as ARNT-TACC3 inh 46.5*.
CNC(=O)/C(C#N)=C/c1c(N(Cc2ccccc2)Cc2ccccc2)nc2ccccn2c1=O was read as ARNT-TACC3 inh 7.5, Cardio protect 56.2*, aDG glyco up 0.0, Glyco luc inh 0.6 and Vif inh -1.2.
Screening C[C@H]1CN([C@@H](C)CO)C(=O)c2cc(NC(=O)Nc3ccccc3)ccc2O[C@@H]1CN(C)S(=O)(=O)c1ccccc1 returned ARNT-TACC3 inh -1.0.
Screening CCCNC(=O)N1[C@@H](CO)[C@H](c2ccccc2)[C@@H]1CNC(=O)c1ccccc1 returned ARNT-TACC3 inh 2.0.
For O=C1/C(=C/c2cccc([N+](=O)[O-])c2)CSc2ccc(Cl)cc21 the results were ARNT-TACC3 inh -4.5, Cardio protect -1.4, aDG glyco up 0.1, Glyco luc inh -0.7 and Vif inh 2.1.
For CCOc1ccc(N2C(=O)CC(N3CCc4ccccc43)C2=O)cc1 (configuration not stated) the results were ARNT-TACC3 inh -13.0, Cardio protect -0.4, aDG glyco up -0.2, Glyco luc inh 0.7 and Vif inh 80.7*.
Cc1nnc2sc(SCC(=O)Nc3ccc(Br)cc3)nn2c1=O was read as ARNT-TACC3 inh 73.7*, Cardio protect 2.2, aDG glyco up 0.9, Glyco luc inh 5.8 and Vif inh 3.8.
Screening CCN(C[C@H]1N[C@@H](CO)[C@H]1c1ccc(C2=CCCC2)cc1)C(=O)c1ccccc1 returned ARNT-TACC3 inh -8.2.
Screening COCc1cc(C)nc(SCC(=O)Oc2ccccc2)c1C#N returned ARNT-TACC3 inh -1.1, Cardio protect 5.2, aDG glyco up -0.1, Glyco luc inh 0.8 and Vif inh 0.6.
`Cc1ccc(C)c(-c2cc(C(=O)N/N=C/c3cccnc3)c3ccccc3n2)c1` gave Cardio protect 56.5*, aDG glyco up 0.1, Glyco luc inh -1.9 and Vif inh -6.2.
CCOC(=O)C1=C(C)NC(=O)NC1 was read as ARNT-TACC3 inh -11.2, Cardio protect 7.1, aDG glyco up -0.2, Glyco luc inh 1.9 and Vif inh 74.3*.
Screening CCCC(=O)Nc1ccc2c(c1)C(=O)N(C)[C@@H]1CC[C@H](CC(=O)NCCc3ccncc3)O[C@H]1CO2 returned ARNT-TACC3 inh -11.1.
Screening NC(=O)c1ccccc1OCC(=O)NS(=O)(=O)c1ccccc1 returned ARNT-TACC3 inh -1.8, Cardio protect 2.5, aDG glyco up -0.2, Glyco luc inh 3.5 and Vif inh 56.1*.
`O=C1O[C@@H](c2ccccc2)[C@@H](c2ccccc2)N2[C@@H](c3ccc(OCCO)cc3)[C@]3(C(=O)Nc4ccc(C#CC5(O)CCCCCC5)cc43)[C@@H](C(=O)N3CCCCCCC3)[C@H]12` gave ARNT-TACC3 inh 21.9.
`Cc1cccc(C(=O)N[C@H](C(=O)Nc2ncc(C)s2)C(C)C)c1` gave ARNT-TACC3 inh -9.8, Cardio protect -2.0, aDG glyco up -0.8, Glyco luc inh -0.7 and Vif inh 5.4.
For C#CCOCCOCCOCCNc1nc(N2CCN(C(=O)C(CCC(=O)O)n3cc(C(N)CC(C)C)nn3)CC2)nc(N2CCN(C(=O)C(Cc3cc4ccccc4[nH]3)n3cc(C(N)Cc4ccc(O)cc4)nn3)CC2)n1 (configuration not stated) the results were ARNT-TACC3 inh 45.5*, Cardio protect 3.0, aDG glyco up -0.1, Glyco luc inh 0.7 and Vif inh -0.2.
`C[C@@H]1CN([C@@H](C)CO)C(=O)c2cc(NC(=O)CCCN(C)C)ccc2O[C@H]1CN(C)Cc1ccc(C(=O)O)cc1` gave ARNT-TACC3 inh -5.5.
Screening CC(=O)N(C)C[C@H]1Oc2ncc(-c3ccccc3C)cc2C(=O)N([C@H](C)CO)C[C@H]1C returned ARNT-TACC3 inh -3.9.
`COC(=O)c1cccc(-c2ccc(C(c3c(C)[nH][nH]c3=O)c3c(C)[nH][nH]c3=O)o2)c1` gave ARNT-TACC3 inh 63.7*, Cardio protect 9.0, aDG glyco up -0.3, Glyco luc inh inconclusive and Vif inh 4.7.
COc1ccc(Nc2nnc(-c3ccc(O)cc3)c3ccccc23)cc1C(N)=O was read as ARNT-TACC3 inh 15.6, Cardio protect 56.9*, aDG glyco up -0.4, Glyco luc inh 1.6 and Vif inh 1.0.
`CO[C@@H]1CN(C)C(=O)c2ccc(NC(=O)Nc3cccc(Cl)c3)cc2OC[C@@H](C)N(C(=O)Nc2c(C)noc2C)C[C@H]1C` gave ARNT-TACC3 inh -2.6.
For Cc1n[nH]c(=S)n(NC(=O)/C=C/C(=O)Nn2c(=S)[nH]nc(C)c2=O)c1=O the results were ARNT-TACC3 inh 65.6*, Cardio protect 7.7, aDG glyco up -0.3, Glyco luc inh 1.6 and Vif inh -4.2.
Cc1noc(C)c1NC(=O)N(C)C[C@@H]1Oc2c(NC(=O)C3CC3)cccc2C(=O)N([C@@H](C)CO)C[C@H]1C was read as ARNT-TACC3 inh -9.9.
For CC1CCN(Cc2nc3c(c(=O)n(C)c(=O)n3C)n2CCCc2ccccc2)CC1 the results were ARNT-TACC3 inh 2.5, Cardio protect 56.0*, aDG glyco up -0.1, Glyco luc inh -0.6 and Vif inh 11.6.
For CC(C)NC(=O)Nc1ccc2c(c1)CC(=O)N([C@H](C)CO)C[C@@H](C)[C@@H](CN(C)C(=O)Nc1ccccc1)O2 the results were ARNT-TACC3 inh -1.5.
`COc1cc(-c2cc3nc(NCCc4ccncc4)ccn3n2)cc(OC)c1OC` gave Cardio protect 16.4, aDG glyco up -0.2, Glyco luc inh 28.4* and Vif inh -8.5.
For COc1cccc(C(=O)OCC(=O)NC23CC4CC(CC(C4)C2)C3)c1 the results were ARNT-TACC3 inh -36.9, Cardio protect -1.8, aDG glyco up -0.1, Glyco luc inh 3.3 and Vif inh 25.6.
C[n+]1c2n(c3ccccc31)N=C(c1ccc(Br)cc1)CS2 was read as ARNT-TACC3 inh 0.2, Cardio protect -12.3, aDG glyco up -0.2, Glyco luc inh 37.2* and Vif inh -9.2.
`O=C(Nc1ccnc(-c2cccnc2)n1)c1cccs1` gave ARNT-TACC3 inh 5.4, Cardio protect 10.2, aDG glyco up 0.1, Glyco luc inh 3.7 and Vif inh 119.3*.
`COc1ccc(C(=O)Nc2cc(C)nn2-c2nc3ccccc3[nH]2)c(OC)c1` gave ARNT-TACC3 inh -5.9, Cardio protect 63.2*, aDG glyco up -0.7, Glyco luc inh 9.2 and Vif inh -8.0.
For CC(Oc1ccccc1)C(=O)Nc1nc(-c2ccccn2)cs1 (configuration not stated) the results were ARNT-TACC3 inh 67.8*, Cardio protect 51.6*, aDG glyco up 0.6, Glyco luc inh -4.4 and Vif inh -3.6.
`CO[C@@H]1CN(C)C(=O)c2cc(NC(=O)NC(C)C)ccc2OC[C@H](C)N(CC2CC2)C[C@@H]1C` gave ARNT-TACC3 inh -6.9.
`CC1CCCC(C)N1C(=O)CSc1nc2ccccc2c(=O)[nH]1` (configuration not stated) gave ARNT-TACC3 inh -1.4, Cardio protect 70.2*, aDG glyco up -0.1, Glyco luc inh -1.8 and Vif inh 4.8.
